The results in this text go back to PubChem BioAssay.

Activity calls are given as the source filed them.

In test [1] the test system is Human papillomavirus type 1a protein E7 (residues 44-93). Nature of the test: HPV1a E7 fragment binders on microarrays, primary screen, biochemical, small-molecule microarray, residues 44-93, 635 nm fluorescence (AID 1108).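 Also: E7 fragment applied at 1 µg/mL in TBST for 1 h at 4 C; score combines spot fluorescence with its signal to noise ratio.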 Conditions: small-molecule microarray binding, fluorescence 635 nm; higher = more signal.
The nature of test [2]: modulators of HCV replicon luciferase signal, primary screen, HCV replication inhibitor project, Huh7 cells, luciferase reporter (AID 1109).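 Also: huh7 hepatoma cells harbouring a luciferase neomycin HCV replicon reporter; luciferase luminescence as measure of HCV replicon replication; test concentration not given here.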 Conditions: 48 h, higher = more signal.
For test [3], the target named is Left-right determination factor 2 (Homo sapiens) (UniProt O00292). Nature of the test: LEFTY2 binders on small-molecule microarrays, primary screen, biochemical, small-molecule microarray, 635 nm fluorescence scan (AID 1110). Conditions: LEFTY2 binding, higher = more signal.
The target of test [4] is Calmodulin-1 (Homo sapiens) (UniProt P0DP23). Briefly: CALM1 binders on microarrays, EGTA buffer, profiling panel, biochemical, small-molecule microarray, Cy5-labelled CALM1 (AID 1111).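 Also: labelled calmodulin applied in Tris saline Tween buffer holding calcium plus EGTA and DTT.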 Conditions: Cy5-CALM1 binding fluorescence, higher = more signal.
Test [5] has the same target. Nature of the test: calcium-bound CALM1 binders on microarrays, profiling panel, artefact control for SMM control-protein annotation, biochemical, small-molecule microarray, Cy5-labelled CALM1, plus calcium (AID 1112).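 Also: score merges spot fluorescence with signal to noise from triplicate slides.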 Conditions: Cy5-CALM1 binding fluorescence, higher = more signal.
Test [6] can be described thus: small-molecule microarray binders of probe aWnt5a, primary screen, biochemical, biotinylated probe, 635/667 nm fluorescence (AID 1113).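 Also: score merges 667 nm fluorescence intensity with signal-to-noise per printed feature.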 Conditions: higher = more signal.
Test [7] in a line: small-molecule microarray binders of probe aShh, primary screen, biochemical, biotinylated probe, 635/667 nm fluorescence (AID 1114).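 Also: probe is biotin-labelled aShh protein from a stem cell growth factor screen; measures binding of labelled protein to compounds printed on the slide; score merges feature fluorescence at 667 nm with signal-to-noise.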 Conditions: higher = more signal.
A short description of test [8]: small-molecule microarray binders of probe aNog, primary screen, biochemical, biotinylated probe, 635/667 nm fluorescence (AID 1115).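 Also: probe is biotinylated aNog protein used at 0.15 µg/mL for 1 h at 4 C; z-score combines 667 nm fluorescence of each spot with its signal to noise.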 Conditions: higher = more signal.
Test [9] deals with Torsin-1A-interacting protein 1 (Homo sapiens) (UniProt Q5JTV8). Briefly: LAP1 binders from COS7 cell lysate, primary screen, small-molecule microarray, 635/667 nm fluorescence (AID 1116). Conditions: COS7-hLAP1 lysate binding, 635 nm fluorescence, higher = more signal.
For test [10], the target named is Alpha-bungarotoxin (Bungarus multicinctus) (UniProt P60615). Nature of the test: alpha-bungarotoxin binders on microarray, profiling panel, artefact control for SMM control protein annotation, biochemical, small-molecule microarray, Alexa647 label, 635/667 nm fluorescence (AID 1117). Conditions: alpha-BTX-A647 binding fluorescence, higher = more signal.
The target in another test is Albumin (Bos taurus) (UniProt P02769). Nature of the test: bovine serum albumin binders on microarray, profiling panel, artefact control for SMM control protein annotation, biochemical, small-molecule microarray, Alexa647 label, 635/667 nm fluorescence (AID 1118).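 Also: score merges 667 nm emission intensity and signal-to-noise per printed compound spot.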 Conditions: BSA-A647 binding, fluorescence 635 nm, higher = more signal.
The nature of test [11]: small-molecule microarray binders of probe aXIP, primary screen, biochemical, NeuroSMM set, 635/667 nm fluorescence (AID 1119).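 Also: probe is the protein aXip251-270 applied at 1 µg/mL to compound-printed slides; binding of probe to printed compounds measured as 667 nm fluorescence plus signal to noise.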 Conditions: higher = more signal, called active from +8 up or from −8 down.
The nature of test [12]: small-molecule binders of probe aNOTCH3, primary screen, biochemical, small-molecule microarray, 635/667 nm fluorescence (AID 1120).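 Also: probe is a biotin-tagged antibody raised against NOTCH3 rather than NOTCH3 protein; score merges spot fluorescence near 667 nm with spot signal to noise.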 Conditions: higher = more signal.
Test [13] in a line: small-molecule binders of probe aNOTCH2, primary screen, biochemical, small-molecule microarray, 635/667 nm fluorescence (AID 1121).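 Also: score merges feature fluorescence read at 667 nm with its signal to noise.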 Conditions: higher = more signal.
The target of test [14] is Carbonic anhydrase 2 (Homo sapiens) (UniProt P00918). Briefly: CAII small-molecule binders, profiling panel, biochemical, small-molecule microarray, Alexa647-labelled CAII (AID 1122). Conditions: CAII-A647 binding fluorescence, higher = more signal.
The nature of test [15]: COS7 lysate on small-molecule microarray, probe aHis, 635 nm (AID 1123).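 Also: z-score combines 667nm fluorescence intensity with signal-to-noise per printed compound spot.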 Conditions: COS7 cell lysate, fluorescence, higher = more signal.
Test [16] can be described thus: compound binding in COS7 lysate, probe aLAP1, primary screen, cell lysate, small-molecule microarray (AID 1124).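 Also: lysate comes from COS7 cells expressing LAP1 and is applied at 0.3 µg/mL; score merges spot fluorescence near 667 nm with signal-to-noise over triplicate slides.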 Conditions: probe aLAP1, fluorescence, higher = more signal.
For a further test, the system named is Sam68 (KHDRBS1). Briefly: Sam68 small-molecule binders, primary screen, biochemical, small-molecule microarray, 635 nm fluorescence (AID 1125).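 Also: score merges 667 nm channel intensity with signal to noise over triplicate slides.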 Conditions: small-molecule microarray binding, higher = more signal.
The test system of test [17] is Chordin-like protein 2 (CHRDL2). Nature of the test: CHRDL2 small-molecule binders, primary screen, biochemical, small-molecule microarray, 635 nm fluorescence (AID 1126).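 Also: printed compound slides probed with Chrdl2 protein at 4 µg/mL for 1 h at 4 C; score merges 667 nm emission intensity with signal to noise over three replicate slides.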 Conditions: small-molecule microarray binding, fluorescence 635 nm; higher = more signal.
Test [18] deals with Concanavalin-A (Canavalia ensiformis) (UniProt P02866). Nature of the test: ConA small-molecule binders, primary screen, artefact control for SMM control protein annotation, biochemical, small-molecule microarray, Alexa647 label, 635 nm (AID 1127).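 Also: z combines 667 nm emission intensity with signal-to-noise across three replicate slides.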 Conditions: ConA-A647 binding fluorescence, higher = more signal.
Sequence of Concanavalin-A (Canavalia ensiformis) (P02866 whole entry, looked up): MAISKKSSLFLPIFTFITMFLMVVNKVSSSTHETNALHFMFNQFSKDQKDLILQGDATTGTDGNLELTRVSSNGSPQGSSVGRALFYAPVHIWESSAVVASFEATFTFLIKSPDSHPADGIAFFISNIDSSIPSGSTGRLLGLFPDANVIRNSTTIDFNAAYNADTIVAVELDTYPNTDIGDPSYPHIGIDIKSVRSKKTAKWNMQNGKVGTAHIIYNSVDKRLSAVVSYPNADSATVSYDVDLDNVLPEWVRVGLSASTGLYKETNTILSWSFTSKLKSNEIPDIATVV

Sequence of Albumin (Bos taurus) (P02769 whole entry, looked up): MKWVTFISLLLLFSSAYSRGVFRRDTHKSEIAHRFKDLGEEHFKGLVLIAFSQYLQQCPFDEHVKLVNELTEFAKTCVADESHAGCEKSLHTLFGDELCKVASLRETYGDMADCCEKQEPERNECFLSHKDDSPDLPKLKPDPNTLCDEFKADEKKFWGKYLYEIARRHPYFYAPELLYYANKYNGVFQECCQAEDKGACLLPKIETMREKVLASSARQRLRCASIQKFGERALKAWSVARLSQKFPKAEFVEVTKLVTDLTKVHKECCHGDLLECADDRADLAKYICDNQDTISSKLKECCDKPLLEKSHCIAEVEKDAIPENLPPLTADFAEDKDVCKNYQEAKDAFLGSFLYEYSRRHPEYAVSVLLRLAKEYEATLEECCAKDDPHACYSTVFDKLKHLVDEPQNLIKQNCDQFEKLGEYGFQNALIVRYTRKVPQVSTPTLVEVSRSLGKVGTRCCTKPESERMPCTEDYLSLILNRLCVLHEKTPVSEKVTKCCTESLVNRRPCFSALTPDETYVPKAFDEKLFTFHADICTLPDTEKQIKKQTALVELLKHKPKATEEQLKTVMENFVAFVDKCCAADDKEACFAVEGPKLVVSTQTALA
Sequence of Left-right determination factor 2 (Homo sapiens) (O00292 whole entry, looked up): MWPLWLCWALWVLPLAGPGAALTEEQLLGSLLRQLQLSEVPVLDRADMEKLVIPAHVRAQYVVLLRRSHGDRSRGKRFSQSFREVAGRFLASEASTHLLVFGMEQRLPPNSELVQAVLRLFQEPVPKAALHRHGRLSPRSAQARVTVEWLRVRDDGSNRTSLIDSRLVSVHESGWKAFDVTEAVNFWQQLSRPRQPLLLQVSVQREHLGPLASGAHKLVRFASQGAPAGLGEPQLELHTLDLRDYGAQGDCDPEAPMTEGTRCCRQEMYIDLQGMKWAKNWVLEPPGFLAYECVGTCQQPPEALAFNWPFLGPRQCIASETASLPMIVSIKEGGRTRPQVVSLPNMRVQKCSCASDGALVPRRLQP
Sequence of Torsin-1A-interacting protein 1 (Homo sapiens) (Q5JTV8 whole entry, looked up): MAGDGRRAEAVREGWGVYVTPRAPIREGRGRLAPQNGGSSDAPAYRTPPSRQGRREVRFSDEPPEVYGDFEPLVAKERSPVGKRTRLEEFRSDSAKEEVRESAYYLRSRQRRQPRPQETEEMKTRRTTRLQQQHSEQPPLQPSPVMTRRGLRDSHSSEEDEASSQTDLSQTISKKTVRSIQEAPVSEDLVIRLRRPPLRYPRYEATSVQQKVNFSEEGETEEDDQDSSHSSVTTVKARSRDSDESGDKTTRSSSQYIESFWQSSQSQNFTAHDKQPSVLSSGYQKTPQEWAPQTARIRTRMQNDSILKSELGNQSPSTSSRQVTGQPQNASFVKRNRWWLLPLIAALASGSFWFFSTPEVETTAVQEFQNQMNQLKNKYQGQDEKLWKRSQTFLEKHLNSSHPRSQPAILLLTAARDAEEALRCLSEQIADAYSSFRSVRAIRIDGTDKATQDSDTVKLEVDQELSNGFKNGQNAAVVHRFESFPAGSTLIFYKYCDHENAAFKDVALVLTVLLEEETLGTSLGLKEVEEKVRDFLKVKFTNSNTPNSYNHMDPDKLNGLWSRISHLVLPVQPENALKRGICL
Sequence of Alpha-bungarotoxin (Bungarus multicinctus) (P60615 whole entry, looked up): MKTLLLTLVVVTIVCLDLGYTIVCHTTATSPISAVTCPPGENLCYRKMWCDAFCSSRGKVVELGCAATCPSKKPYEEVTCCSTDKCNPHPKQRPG

As to `CC(C)(C)OC(=O)CC[C@]1(C(=O)NCCN2CCOCC2)COC(c2ccc(OCCCO)cc2)=N1`, the composite z-score in test [1] was 1.42; in test [3] it was 0.051; in test [4], 0.762; in [5], -0.23; in [6], 0.0559; in test [7] it was -0.0066. The composite z-score in test [8] was 0.951; in [9], 1.27; in [10] it was 0.791; in the test with Albumin (Bos taurus), 0.735; in test [12], 0.199; in test [13], -0.0995. The composite z-score is 0.719 in test [14]; 2.48 in test [15]; 0.737 in test [16]; 1.28 with Sam68 (KHDRBS1); -0.634 in [17]; 0.919 in test [18]. This compound also registered a z-score in [2] of -0.464. The composite Z-score in [11] is 0.347 (inactive).
As to `COC(=O)[C@@]1(Cc2ccc(F)cc2)[C@H]2c3cc(C(=O)N(C)C)n(Cc4cc(C)n(C)n4)c3C[C@H]2CN1C(=O)c1ccccc1`, the composite z-score in [1] was 0.923; in test [3], -0.476; in test [4], 2.43; in [5] it was 0.669; in [6], 0.418; in [7], -0.0324. Moreover, the composite z-score in test [8] was determined as 1.82; in [9], 2.58; in test [10], 0.42; in the test with Albumin (Bos taurus), 1.03; in test [12], 0.19; in [13], 0.0552. In addition, the composite z-score in test [14] is 0.806; in [15] it was 3.08; in [16], 0.738; with Sam68 (KHDRBS1) it was 1.31; in [17], -0.141; in test [18], 1.01. Also, in test [2], the z-score worked out at 0.107. In addition, in test [11], the composite Z-score was 0.467 (inactive).
As for `CC(C)(C)OC(=O)CC[C@]1(C(N)=O)N=C(c2ccc(OCCCO)cc2)O[C@H]1c1ccccc1`, the composite z-score is -0.0059 in test [1]; -0.23 in test [3]; 2.64 in [4]; 1.66 in test [5]; 0.116 in test [6]; 0.707 in test [7]. Further, the composite z-score in [8] stood at 1.36; in [9] it was 3.07; in [10] it was 2.12; in the test with Albumin (Bos taurus), 0.963; in test [12], 0.405; in [13], 0.133. Also, the composite z-score in [14] was 0.848; in test [15], 3.21; in test [16], 0.834; with Sam68 (KHDRBS1), 1.25; in test [17], -1.34; in test [18], 0.32. In test [2], this compound yielded a z-score of 0.666. The composite Z-score in test [11] is 0.0933 (inactive).
On to `COC(=O)C(CC#Cc1ccc2c(c1)[C@]1(C(=O)N2)[C@H](c2ccc(O)cc2)N2[C@H](c3ccccc3)[C@H](c3ccccc3)OC(=O)[C@H]2[C@@H]1C(=O)N1CCN(c2ncccn2)CC1)C(=O)OC`, for which the composite z-score in test [1] was 0.584; in [3], -0.0195; in test [4], 1.1; in test [5] it was -0.0671; in test [6] it was -0.0748; in test [7], -0.0143. In addition, the composite z-score in [8] was 0.36; in [9], 0.683; in [10], 2.4; with Albumin (Bos taurus) it was 0.518; in test [12], 0.166; in test [13] it was 0.0669. Moreover, the composite z-score in test [14] worked out at 0.476; in test [15] it was 2.47; in test [16], 0.415; in the test on Sam68 (KHDRBS1), 1.28; in [17] it was 0.0801; in test [18] it was 1.11. For the same compound, the z-score in [2] is -0.305. The composite Z-score in [11] is 0.471 (inactive).
On to `CCCCN1CC=CC23O[C@@H]4C=CCOC(=O)[C@@H]4[C@H]2C(=O)N(CCCCCCO)[C@@H]3C1=O` (stereo not given in full), for which the composite z-score in test [1] is -0.477; in [3], -1.18; in test [4], -1.01; in [5], 0.224; in [6], -0.203; in test [7], -0.138. The composite z-score is 0.193 in test [8]; 1.41 in [9]; -1.35 in test [10]; -0.469 with Albumin (Bos taurus); -0.182 in [12]; -0.187 in [13]. Also, the composite z-score in test [14] was 0.95; in test [15] it was -0.275; in test [16], 0.456; in the test with Sam68 (KHDRBS1) it was -0.821; in [17] it was -1.83; in [18], -1.24. Besides, the z-score in [2] is -0.672. Further, the composite Z-score in [11] was 0.998 (inactive).
